Hits are enriched below; roughly 4% of the tested compounds scored in any of these assays.
NALP1 yeast inh = NALP1 inflammasome inhibitors in reconstituted yeast, colorimetric, S. cerevisiae, triplicate retest | S. cerevisiae NALP1/ASC/caspase-1 growth, X-gal OD620, 72 h | inhibition, % at 10 µM | 0.61% of 280,000 active | AID 2071, 2009; in the data active = inhibition mostly above about 24%, no sharp cut-off; inactive = mostly below about 32%
TIM10 inh = growth inhibitors of isogenic TIM10 control yeast, primary screen, counter-screen for tim10-1 yeast inhibitor project, luminescence, uHTS | inhibition, % at 10 µM | S. cerevisiae TIM10 strain growth, BacTiter-Glo luminescence, 24 h | 1.4% of 330,000 active;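 active = inhibition of 40% or more at the single tested concentration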;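 note: wild-type TIM10 isogenic control strain grown at permissive 25 °C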
NALP3 yeast inh = NALP3 inflammasome inhibitors in reconstituted yeast, primary screen, luminescence, uHTS; 0.39% of 330,000 active; Yeast reconstituted NLRP3/ASC/caspase-1, beta-gal luminescence, 24 h; inhibition, % at 10 µM;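 active = inhibition of 50% or more; inactive = inhibition below 50%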;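 note: plate controls were induced DMSO wells for no effect and uninduced yeast grown without galactose for full effect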
tim10-1 inh = growth inhibitors of tim10-1 mutant yeast, primary screen, luminescence, uHTS. S. cerevisiae tim10-1 ts strain growth, BacTiter-Glo, 24 h. inhibition, % at 20 µM. 2.2% of 330,000 active;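 active = inhibition of at least 40%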;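 note: mutant grown at 25 °C; 0% = DMSO wells with yeast and 100% = wells holding no yeast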
tim23-1 inh = growth inhibitors of tim23-1 mutant yeast, primary screen, luminescence, uHTS; S. cerevisiae tim23-1 growth, BacTiter-Glo luminescence, 24 h; inhibition, % at 20 µM; 1.3% of 330,000 active;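 active = growth inhibition of the mutant yeast at or above 50%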;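 note: temperature-sensitive mutant grown at 25 °C; plate controls were DMSO-treated mutant yeast for no effect and medium wells lacking yeast for full effect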
tim10-1 conf = growth inhibitors of tim10-1 mutant yeast, confirmation, single concentration, luminescence, S. cerevisiae | shares compounds with tim10-1 inh | S. cerevisiae tim10-1 ts strain growth, BacTiter-Glo, 24 h | inhibition, % at 20 µM | 56% of 7,400 active | AID 463213, 2010;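 active = inhibition of yeast growth at or above a set limit in either of two repeat tests at 20 µM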;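 note: tim10-1 mutant grown at permissive 25 °C to find synthetic lethal compounds; 0% = DMSO yeast wells and 100% = medium wells without yeast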
* hit, by the source's call; x = no result shown.

SMILES	NALP1 yeast inh	TIM10 inh	NALP3 yeast inh	tim10-1 inh	tim23-1 inh	tim10-1 conf
O=C(NNc1nc2ccccc2s1)c1ccccc1F	1	38	21	47*	26	28
CCCCOc1ccc(OCCSc2nc3ccccc3n2CC(=O)O)cc1	-3	5	15	-5	11	x
O=C(Cc1ccc2c(c1)OCCO2)Nc1cc(C(F)(F)F)ccc1N1CCOCC1	x	14	19	41*	42	28
CC(=O)c1sc(N/N=C\c2c(O)ccc3ccccc23)nc1C	x	10	1	42*	23	-10
NNC(=O)Nc1cccc(C(F)(F)F)c1	-1	8	17	13	22	x
C=CCN(CC=C)c1nc2ccccc2nc1C(C#N)C(=O)OC(C)C (centres undefined)	7	32	10	45*	49	38*
N/C(=N/OC(=O)c1ccccc1Cl)c1nonc1N	0	17	22	24	22	x
CC(Sc1nnc(-c2cccs2)n1N)C(=O)NCC1CCCO1 (centres undefined)	x	-7	4	2	0	x
COc1ccc2nc(Nc3nc(C)c(C(C)=O)s3)sc2c1	-6	28	25	18	19	x
CC(C1CC1)N(C(=O)c1ccccc1O)c1ccccc1 (centres undefined)	11	18	7	40	41	29
COc1ccccc1NC(=O)CSC1CC(=O)N(c2ccc3c(c2)OCO3)C1=O (centres undefined)	31*	20	25	47*	31	45*
CCN(CC)CCCN=Cc1c(-c2ccccc2)[nH]n(-c2nc3ccccc3s2)c1=O	3	9	0	-6	-5	x
CC(C)NC(=O)c1ccc2c(c1)N(CC(=O)N1CCCCC1)C(=O)C(C)(C)O2	10	10	8	2	-7	x
CC1CN(c2nc3c(c(=O)n(Cc4ccc(Cl)cc4)c(=O)n3C)n2C)CC(C)O1 (centres undefined)	16	38	-7	44*	19	26
CC(=O)c1ccc(NS(=O)(=O)c2ccc(-c3cnc(C4CC4)o3)cc2)cc1	-12	6	0	11	20	x
CCCCNc1cc(NC(C)=O)cc2cc(OC)c(OC)cc12	-35	27	21	44*	27	31
Cc1ccc(-c2nc(C(=O)NCCCN3CCOCC3)cc3c2[nH]c2ccccc23)cc1	10	18	-1	40*	26	32*
Cc1ccc2c(c1)c1c(n2C)-c2[nH]ncc2CC1	6	6	1	55*	24	-27
O=C(NCCCN1CCCC1=O)c1ccc2c(=O)n(-c3ccccc3F)c(=S)[nH]c2c1	12	-6	1	0	0	x
CS/C(=N\S(=O)(=O)c1cccs1)Nc1ccc(Br)cc1F	46	16	23	15	32	x
Cc1cccc(-c2cc3nc4c(c(N5CCCC(O)C5)n3n2)CCC4)c1 (centres undefined)	19	16	23	47*	39	15
CN(CC(=O)Nc1ccccc1C(F)(F)F)C(=O)c1ccc2c(=O)n3c(nc2c1)CCC3	x	7	12	8	4	x
O=C(COc1ccc(Cl)cc1Br)NC(=O)NCc1ccccc1	34	15	7	15	0	x
Cc1nc(NCc2cccnc2)c2c3c(sc2n1)CCCC3	6	18	11	45*	16	5
O=C(CSc1ncnc2sc3c(c12)CCCCC3)NCc1ccco1	2	27	16	47*	40	34*
SMILES	NALP1 yeast inh	TIM10 inh	NALP3 yeast inh	tim10-1 inh	tim23-1 inh	tim10-1 conf
CCOc1ccc(-n2cc(C(=O)Nc3cccc(OC)c3)c3cc(OC)c(OC)cc3c2=O)cc1	4	12	-1	42*	23	36*
Cc1ccc(-n2c(-c3ccccc3)c[n+]3c2CCC3)cc1	6	-1	18	-9	4	x
Cc1ccccc1OCC(=O)Nn1c(COc2ccccc2)nc2ccccc2c1=O	22	13	20	45*	40	27
CCCCOc1ccc(S(=O)(=O)NNC(=O)C2Cc3c(ccc4ccccc34)O2)cc1 (centres undefined)	37	19	-13	45*	35	25
Cc1ccc(NC(=S)NNC(=O)c2ccccc2OC(F)F)cc1	-38	29	12	40*	17	39*
CCOC(=O)c1c(C)[nH]c(=S)c(C#N)c1-c1ccc(OC)cc1	3	14	1	32	13	x
CC(=O)Nc1nc2nc(-c3ccccc3)cc(-c3ccccc3)n2n1	15	27	1	26	10	x
CCN1CCN(c2c(S(=O)(=O)c3ccc(C)c(C)c3)cnc3ccc(F)cc23)CC1	4	-2	-4	13	10	x
O=[N+]([O-])c1ccc(N=Nc2ccc(O)cc2O)cc1	-10	26	29	59*	42	44*
COc1ccccc1NC(=S)NCCc1ccc(F)cc1	3	29	12	48*	7	19
CCOc1ccc(N2CC(C(=O)N3CCCc4ccccc43)CC2=O)cc1 (centres undefined)	21	14	8	41*	35	20
CC(=O)c1cccc(NC(=S)NC(=O)c2cccc(Cl)c2)c1	21	21	25	45*	37	15
COC(=O)c1c(NC(=O)C2CC(=O)NN2Cc2ccccc2)sc(C)c1C (centres undefined)	-6	14	-5	21	19	x
C=CCOc1ccccc1/C=c1\sc2nc(=O)c(C)nn2c1=O	-2	30	-4	45*	47	50*
CC(C)OC(=O)c1ccc2nc3ccccc3nc2c1	28	2	31	41*	20	11
C/C(=N/NC(=O)c1ccc(Br)o1)c1cccc(NC(=O)c2ccc(F)cc2)c1	18	29	19	49*	40	40*
CCC(=O)c1coc2ccc(O)cc12	x	-13	-7	9	15	x
Cc1cc(C)cc(NC(=S)NCc2ccc3[nH]c4c(c3c2)CCCC4)c1	33	35	9	41*	39	26
O=C(CCN1CCc2ccccc2C(c2ccccc2)C1)c1ccc2c(c1)OCCO2 (centres undefined)	70*	7	23	56*	33	56*
CCn1nc(C)c(C(=O)Nc2cc(Oc3ccc(Cl)cc3)cc([N+](=O)[O-])c2)c1C	-6	40	13	49*	44	36*
O=C(c1cc(C2CC2)nn1-c1ccccc1)N1CCN(c2ccccc2O)CC1	x	24	18	22	49	x
O=C(Nc1cccnc1)c1cn(-c2ccccc2)nc1-c1cccs1	26	40	29	43*	42	43*
